High-throughput results deposited in PubChem by Center for Chemical Genomics, University of Michigan.
Dicer inh = blocks human Dicer maturation of pre-miR-21; Q9UPY3; cat-ELCCA pre-miR-21 Dicer processing, chemiluminescence; hits give high values; z-score at 25 µM; hit rate 6% among 47,000; in the data active = z-score above about 3, passing the limit was not always enough;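 note: plate controls were vehicle for no effect and no enzyme for full effect; higher signal means more uncleaved substrate so more Dicer inhibition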
Target sequence (Q9UPY3 whole entry, looked up): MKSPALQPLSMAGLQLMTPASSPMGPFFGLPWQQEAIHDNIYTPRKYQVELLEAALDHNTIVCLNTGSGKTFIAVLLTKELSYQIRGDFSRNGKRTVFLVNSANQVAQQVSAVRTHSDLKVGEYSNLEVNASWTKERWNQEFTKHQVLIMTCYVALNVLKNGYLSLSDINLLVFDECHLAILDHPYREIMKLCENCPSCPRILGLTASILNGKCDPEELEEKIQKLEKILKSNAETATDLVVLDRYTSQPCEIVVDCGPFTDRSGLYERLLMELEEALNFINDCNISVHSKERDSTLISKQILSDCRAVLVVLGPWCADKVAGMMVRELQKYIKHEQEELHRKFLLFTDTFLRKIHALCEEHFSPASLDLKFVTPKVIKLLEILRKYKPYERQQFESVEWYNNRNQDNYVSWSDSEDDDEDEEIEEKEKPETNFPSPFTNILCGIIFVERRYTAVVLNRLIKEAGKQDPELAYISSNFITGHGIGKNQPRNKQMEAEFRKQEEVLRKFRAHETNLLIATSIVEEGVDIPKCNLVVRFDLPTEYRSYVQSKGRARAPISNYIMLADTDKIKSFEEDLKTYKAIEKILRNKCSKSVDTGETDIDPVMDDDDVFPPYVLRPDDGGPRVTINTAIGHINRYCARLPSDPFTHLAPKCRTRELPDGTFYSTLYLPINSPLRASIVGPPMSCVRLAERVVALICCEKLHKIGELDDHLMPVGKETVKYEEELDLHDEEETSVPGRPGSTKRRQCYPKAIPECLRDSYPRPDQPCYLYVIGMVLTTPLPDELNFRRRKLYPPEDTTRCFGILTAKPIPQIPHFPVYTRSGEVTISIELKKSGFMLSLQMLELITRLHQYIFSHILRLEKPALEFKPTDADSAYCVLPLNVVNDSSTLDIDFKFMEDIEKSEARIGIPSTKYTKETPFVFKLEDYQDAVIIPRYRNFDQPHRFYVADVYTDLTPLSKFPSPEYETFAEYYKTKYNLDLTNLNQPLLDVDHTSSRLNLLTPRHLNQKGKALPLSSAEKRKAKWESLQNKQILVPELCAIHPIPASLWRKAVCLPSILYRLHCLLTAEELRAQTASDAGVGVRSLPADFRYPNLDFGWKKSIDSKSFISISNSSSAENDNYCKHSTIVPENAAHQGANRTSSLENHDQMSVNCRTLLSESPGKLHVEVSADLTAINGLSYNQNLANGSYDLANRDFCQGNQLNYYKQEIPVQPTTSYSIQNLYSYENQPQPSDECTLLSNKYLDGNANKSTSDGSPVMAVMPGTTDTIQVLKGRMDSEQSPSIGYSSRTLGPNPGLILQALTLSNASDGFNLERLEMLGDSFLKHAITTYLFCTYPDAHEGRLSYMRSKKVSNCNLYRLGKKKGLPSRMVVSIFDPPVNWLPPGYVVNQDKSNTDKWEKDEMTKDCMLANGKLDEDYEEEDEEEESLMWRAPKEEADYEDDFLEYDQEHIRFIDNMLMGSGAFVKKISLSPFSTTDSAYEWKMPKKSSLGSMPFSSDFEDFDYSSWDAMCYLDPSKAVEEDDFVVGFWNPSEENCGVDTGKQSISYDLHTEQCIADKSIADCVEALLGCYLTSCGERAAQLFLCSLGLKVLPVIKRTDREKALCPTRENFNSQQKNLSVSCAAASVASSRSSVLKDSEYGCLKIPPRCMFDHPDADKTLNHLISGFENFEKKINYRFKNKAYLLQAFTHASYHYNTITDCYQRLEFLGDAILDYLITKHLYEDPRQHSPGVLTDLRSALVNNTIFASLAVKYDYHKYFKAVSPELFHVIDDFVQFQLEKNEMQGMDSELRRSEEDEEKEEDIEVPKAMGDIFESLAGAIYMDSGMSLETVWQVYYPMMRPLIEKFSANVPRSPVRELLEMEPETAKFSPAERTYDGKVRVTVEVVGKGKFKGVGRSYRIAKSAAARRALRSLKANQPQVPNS
An asterisk follows results filed as active. The entries come from a sample that favours hits as a whole.

`CSc1nc(-c2ccco2)nn1C(=O)c1ccccc1` gave Dicer inh 3.4*.
Screening Cc1cc(NS(=O)(=O)c2ccc(Nc3nc(-c4ccc(Cl)cc4)cs3)cc2)no1 returned Dicer inh 2.9.
`Cc1cc(C2CCCCC2)ccc1O` gave Dicer inh 5.6*.
Cn1nccc1NC(=O)CC1(CC(=O)O)CCCCC1 was read as Dicer inh 0.01.
Cn1ccnc1SCC(=O)Nc1nc(-c2ccc(F)cc2)cs1 was read as Dicer inh 2.9.
For COc1ccc(-c2cc3ncc4c(n3n2)-c2ccccc2OC4)cc1 the results were Dicer inh -0.77.
For CC(C)(C)c1ccc(OCC(O)Cn2c(CO)nc3ccccc32)cc1 (stereo unspecified) the results were Dicer inh -0.85.
Screening Nc1cccc(C(=O)CC2(O)C(=O)Nc3ccc(Cl)cc32)c1 (stereo unspecified) returned Dicer inh 12*.
S=c1sc2ccccc2n1CSc1nc2ccccc2[nH]1 was read as Dicer inh 0.32.
For CCOC(=O)c1c(C)noc1-c1ccco1 the results were Dicer inh 7.7*.
Screening COc1ccc(C(=O)CC(=O)c2cc(Cl)ccc2O)cc1OC returned Dicer inh -0.7.
For Cc1cc(=S)nc(-c2ccccn2)[nH]1 the results were Dicer inh 6.9*.
For CCCN1C(=O)C2(/C(=C(/O)c3ccc(C)cc3)C(=O)C(=O)N2CCCOC)c2ccccc21 (stereo unspecified) the results were Dicer inh 1.2.
`N#Cc1cccc(Nc2ncnc(N)n2)c1` gave Dicer inh 1.2.
Screening COc1ccc(C(=O)CC(=O)c2ccc(C(C)(C)C)cc2)cc1 returned Dicer inh -0.14.
`CS(=O)(=O)c1sc(NC(=O)Nc2ccc(Cl)cc2)c2c1C=CCC2` gave Dicer inh 3.3*.
For COCCN1C(=O)C(=O)/C(=C(\O)c2ccc(OC)cc2)C12C(=O)N(C)c1ccccc12 (stereo unspecified) the results were Dicer inh -0.25.
For CCOc1ccc(/C(O)=C2/C(=O)C(=O)N(CCOC)C23C(=O)N(C)c2ccccc23)cc1 (stereo unspecified) the results were Dicer inh 4.1*.
`C=CCN1C(=O)C(O)(C(C)C(=O)c2ccccc2)c2ccccc21` (stereo unspecified) gave Dicer inh -0.13.
O=C(O)CSCC(=O)N1CCN(c2nc(-c3ccccc3)ns2)CC1 was read as Dicer inh 1.2.
COCCOC(=O)C1=C(C)NC2=C(C(=O)CC(c3cccs3)C2)C1c1ccc(OC(C)=O)cc1 (stereo unspecified) was read as Dicer inh 2.1.
For O=C(NC(=O)N1CCSC1)c1c(Cl)cccc1Cl the results were Dicer inh -0.67.
O=C(NC(=O)c1c(Cl)cccc1Cl)Nc1ccccc1N1CCCCC1 was read as Dicer inh -0.64.
N#Cc1cnn(C(=O)c2cnn(-c3ccc([N+](=O)[O-])cc3)c2C(F)(F)F)c1N was read as Dicer inh -0.59.
For COc1ccc(C2CC(=O)C3=C(C2)Nc2ccccc2NC3c2ccc(Cl)cc2)cc1 (stereo unspecified) the results were Dicer inh 2.
`C=CCN1C(=O)C2(/C(=C(/O)c3ccc(OC)cc3)C(=O)C(=O)N2CCOC)c2ccccc21` (stereo unspecified) gave Dicer inh 1.3.
COc1ccccc1NC(=O)Nc1sccc1-c1nc2ccccc2s1 was read as Dicer inh 7.1.
Screening Cc1ccc2oc(-c3ccc(Br)cc3)cc(=O)c2c1 returned Dicer inh 0.77.
`N=c1c2cnn(-c3ccccc3)c2ncn1/N=C/c1ccc(Cl)cc1Cl` gave Dicer inh 0.21.
For COC(=O)c1c(C)n(S(=O)(=O)c2cccs2)c2ccc(NS(=O)(=O)c3cccs3)cc12 the results were Dicer inh 2.1.
For COC(=O)c1cccc(Nc2nc(-c3cccnc3)nc3ccccc23)c1 the results were Dicer inh -1.3.
Screening Cc1ccc(S(=O)(=O)On2nnc3ccccc32)cc1 returned Dicer inh -0.52.
O=C(Nc1ccc([N+](=O)[O-])cc1)c1nnn(-c2ccc([N+](=O)[O-])cc2)c1-c1ccccc1 was read as Dicer inh -0.11.
`N#C/C(=N\Nc1ccc(Cl)cc1Cl)C(=O)c1ccc(Cl)cc1` gave Dicer inh 74.
Screening CC(C)(C)Nc1nc(Oc2ccc(=O)n(-c3ccccc3)n2)nc(N2CCOCC2)n1 returned Dicer inh -0.55.
`CCCCCCC(=O)Oc1ccc(N2C(=O)CCC2=O)cc1` gave Dicer inh 1.4.
For Cc1ccc(C2CC(=O)c3cnc(Nc4ccc(C)cc4C)nc3C2)cc1 (stereo unspecified) the results were Dicer inh 4.2.
Screening COc1ccc2c(c1)-c1nc(NC(=O)c3ccco3)sc1CC2 returned Dicer inh 5*.
O=[N+]([O-])c1ccc2nc(-c3ccccc3)c(-c3ccccc3)nc2c1 was read as Dicer inh -2.8.
Screening COC(=O)C1=C(C)NC2=C(C(=O)CCC2)C1c1sc2ccccc2c1C (stereo unspecified) returned Dicer inh -3.4.
For CC1SC(c2cccnc2)N(c2ccc(F)cc2F)C1=O (stereo unspecified) the results were Dicer inh 2.9.
C#CCN1C(=O)c2ccccc2S1(=O)=O was read as Dicer inh 2.6.
For Cc1ccc(C2C=C(c3ccc(Cl)cc3)Nc3nc(NS(C)(=O)=O)nn32)cc1 (stereo unspecified) the results were Dicer inh 2.5.
Screening COC(=O)c1sccc1N/N=C/c1ccc(F)cc1 returned Dicer inh 0.01.
`Cc1ccc(S(=O)(=O)Nc2nc(-c3ccc(C)c(Cl)c3)c(C)s2)cc1` gave Dicer inh 3.3*.
Screening COc1ccc(/C(O)=C2\C(=O)C(=O)N(CCCn3ccnc3)C2c2ccc(C(C)C)cc2)cc1 (stereo unspecified) returned Dicer inh 0.64.
Screening O=C(NNS(=O)(=O)c1ccc(-c2ccccn2)s1)Nc1cccc(Cl)c1 returned Dicer inh 4*.
Screening Cc1nn2c(c1-c1ccccc1)N=C(c1ccccc1)CC2c1ccco1 (stereo unspecified) returned Dicer inh -0.21.
For Cc1cc(C)n(-c2nnc3n2N=C(c2ccccc2O)CS3)n1 the results were Dicer inh 0.93.
Screening C(=N\Nc1nnc2c(n1)[nH]c1ccccc12)/c1ccc2c(c1)OCO2 returned Dicer inh -0.7.
For N#C/C(=C\c1c(Cl)cccc1Cl)S(=O)(=O)c1cccs1 the results were Dicer inh -0.95.
`Cn1c(SCC(=O)c2c[nH]c3ccccc23)nnc1-c1cccs1` gave Dicer inh 2.6.
Screening O=S(=O)(c1ccc2ccccc2c1)N1CCN(Cc2ccc3c(c2)OCO3)CC1 returned Dicer inh 6.6*.
`Cc1ccc(S(=O)(=O)NC(C)(C)CO)cc1-c1nnc2c3ccccc3c(C)nn12` gave Dicer inh 0.08.
`Cc1onc(-c2ccccc2)c1C(=O)N1CCC(O)(c2ccc(Cl)cc2)CC1` gave Dicer inh -0.22.
For CCOC(=O)Cn1cc(C(=O)C2CC2)c2ccccc21 the results were Dicer inh 1.8.
Screening C=CCN(CC=C)Cc1c(C)[nH]c2ccc(OCC)cc2c1=O returned Dicer inh 0.47.
Nc1ccc(Cc2nc3ccccc3[nH]2)cc1 was read as Dicer inh 1.3.
Screening CCOc1ccccc1C1C(C(=O)OC)=C(C)NC2=C1C(=O)c1ccccc12 (stereo unspecified) returned Dicer inh 0.84.
Screening CSc1sc(C#N)c2c1C(O)CCC2 (stereo unspecified) returned Dicer inh -1.3.
Screening Cc1ccc2ncnc(NC3CCCCC3)c2c1 returned Dicer inh 4.7*.
